Assay results as given in PubChem BioAssay AID743099 (Vanderbilt Specialized Chemistry Center, 2013).
Calls of active or inactive are those of the source. The rule behind the calls is not given here.

Molecular target: Muscarinic acetylcholine receptor M2 (Homo sapiens) (UniProt P08172)
Test: off-target M2 muscarinic calcium response – cell-based, CHO-K1 hM2/Gqi5, Fluo-4 calcium flux, ACh EC20, counter-screen for M5 NAM project (AID 743099)

Sequence of Muscarinic acetylcholine receptor M2 (Homo sapiens) (P08172 whole entry, looked up): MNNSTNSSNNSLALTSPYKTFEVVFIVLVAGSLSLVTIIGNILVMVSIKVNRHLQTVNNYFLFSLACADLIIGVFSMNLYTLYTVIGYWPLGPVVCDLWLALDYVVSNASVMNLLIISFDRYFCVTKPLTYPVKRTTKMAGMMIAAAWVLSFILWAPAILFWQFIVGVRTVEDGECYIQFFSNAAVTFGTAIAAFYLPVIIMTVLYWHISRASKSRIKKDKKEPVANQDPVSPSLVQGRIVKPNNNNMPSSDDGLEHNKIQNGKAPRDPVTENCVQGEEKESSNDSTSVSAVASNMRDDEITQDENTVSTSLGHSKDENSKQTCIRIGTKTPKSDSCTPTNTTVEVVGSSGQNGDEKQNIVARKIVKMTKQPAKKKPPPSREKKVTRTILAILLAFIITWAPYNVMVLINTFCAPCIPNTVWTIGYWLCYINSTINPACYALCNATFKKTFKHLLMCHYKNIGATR

Row | SMILES | outcome
1 | O=C(c1ccc(F)c(F)c1)N1CCN2C(=O)c3ccccc3C12c1ccc(Cl)cc1 (stereo not given) | inactive
2 | O=C(c1ccc(F)c(F)c1)N1CCN2C(=O)c3ccccc3[C@@]12c1ccc(Cl)cc1 | inactive
3 | O=C(c1ccc(F)cc1)N1CCN2C(=O)c3ccccc3C12c1ccccc1 (stereo not given) | inactive
4 | O=C(c1cc(F)cc(F)c1)N1CCN2C(=O)c3ccccc3C12c1ccc(Cl)cc1 (stereo not given) | inactive
5 | O=C(c1ccc(F)c(F)c1)N1CCN2C(=O)c3ccccc3C12c1ccccc1 (stereo not given) | inactive
